PubChem BioAssay AID504850 (National Center for Advancing Translational Sciences (NCATS), 2011)
Screen size: about 2,300 compounds; about 1,200 (52%) were called active. Another 34% or so got no clear call; they are omitted. So high a share suggests a set chosen from earlier hits. The list shows a part of the results. Unmarked numbers belong to inactive results. The call rests on the fitted dose curve; in most records, active means well fitted inhibition curve with a large enough effect; inconclusive means small, poorly fitted or top-dose-only effect, or effect the other way; inactive means no such curve, though single readings can be large or run the other way.

assay: Confirmation screen for delayed death inhibitors of the malarial parasite plastid, 48 hour incubation; further: nearly all actives have a fitted effect of over 65% in size; settings: P. falciparum-infected erythrocytes, luciferase growth; series mostly up to 28.7 µM; activity change, negative = inhibition: at the top concentration
Method in brief: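 Erythrocytes infected with luciferase-expressing P. falciparum (2% hematocrit, 0.1% parasitemia) incubated with compounds 48 hours at 37 C, 5% CO2, in RPMI/Albumax. Growth inhibition scored as reduced luminescence after detection reagent.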
On the % scale 0 is the no-effect control and ±100 the full control effect; potency means the concentration at half of the fitted maximal effect.

| Structure (SMILES) | Potency | activity change, negative = inhibition [%] |
| --- | --- | --- |
| CCOc1ccc(Cl)cc1C1=CC(=O)C[C@H](c2ccc(OC)cc2)C1 | 14.1 µM (active) | – |
| O=C(CCl)Nc1c2c(nn1-c1ccccc1)CSC2 | 2.51 µM (active) | – |
| COc1ccc2[nH]c(=O)c(CN(CCCN(C)C)C(=O)Nc3ccc(F)cc3)cc2c1 | 14.1 µM (active) | – |
| CC(=O)N1c2ccc(S(=O)(=O)NCCC(=O)NC3CCCC(C)C3C)cc2CC1C (stereo not given) | 15.8 µM (active) | – |
| COc1ccc(NC(=O)c2cccc(NC(=O)c3ccccc3)c2)c(OC)c1 | 11.2 µM (active) | – |
| O=S(=O)(c1cccs1)N1CCN(c2ccnc3cc(Cl)ccc23)CC1 | 5.01 µM (active) | – |
| CCn1cc(C(=O)O)c(=O)c2cc(F)c(N/N=C/c3ccccc3)cc21 | 12.6 µM (active) | – |
| CCOC(=O)c1c(C)sc2c1N(C(=O)CCl)c1cc(Cl)ccc1S2 | 3.98 µM (active) | – |
| CCN(CC)S(=O)(=O)c1cccc(NC(=O)c2cc(-c3cccs3)nn2-c2ccccc2)c1 | 11.2 µM (active) | – |
| O=C(Nc1ccc(S(=O)(=O)N2CCOCC2)cc1)c1ccc([N+](=O)[O-])o1 | 3.16 µM (active) | – |
| Cc1sc2nc(C3CC3)nc(SCC(=O)N3c4ccccc4CC3C)c2c1C (stereo not given) | 14.1 µM (active) | – |
| CCN(CC(=O)Nc1c(F)cccc1F)C(=O)c1ccc(S(=O)(=O)NCc2ccco2)cc1 | – | -12.2 |
| COc1ccc(N2CCN(C(=O)CSc3nc4cc(OC)c(OC)cc4cc3C#N)CC2)cc1 | 7.94 µM (active) | – |
| COc1cccc(NC(=O)c2ccc3c(c2)C(=O)N(CC2CCCO2)C3=O)c1 (stereo not given) | – | -4.19 |
| O=C1NC(NS(=O)(=O)c2ccc(Cl)cc2)(C(F)(F)F)C(=O)N1Cc1cccnc1 (stereo not given) | – | -27.7 |
| O=C(Nc1ccccc1C(F)(F)F)N1CCN(c2ccc3nnc(-c4ccc(F)cc4)n3n2)CC1 | 7.08 µM (active) | – |
| CC(C)(C)c1nc(SCC(=O)Nc2ccc(N3CCOCC3)cc2)c2ccccc2n1 | 11.2 µM (active) | – |
| CCOc1ccccc1NC(=S)N1CCN(c2cccc(OC)c2)CC1 | – | -10.4 |
| CC(=O)N(C)C1=C(N2CCOCC2)C(=O)c2ccccc2C1=O | 0.631 µM (active) | – |
| O=C(COC(=O)C1C2CC3OC(=O)C1C3C2)Nc1ccccc1 (stereo not given) | – | 6.71 |
| CCOc1ccc(NC(=O)C[n+]2ccc(N(C)C)cc2)cc1 | 2.51 µM (active) | – |
| O=C(c1cccs1)N1N=C(c2ccccc2)CC1c1ccccc1O (stereo not given) | 3.55 µM (active) | – |
| CCCCNc1nc2sc3c(c2c(=O)n1-c1cccc(Cl)c1)CCN(C)C3 | 3.55 µM (active) | – |
| S=c1[nH]nc(-c2ccccn2)n1/N=C/c1ccc(-c2ccccc2Br)o1 | – | -22.6 |

| Structure (SMILES) | Potency | activity change, negative = inhibition [%] |
| --- | --- | --- |
| CCOC(=O)c1c(-c2ccc(-c3ccccc3)cc2)csc1NC(=O)c1cccc(N2C(=O)CCC2=O)c1 | 5.01 µM (active) | – |
| Cc1ccc(S(=O)(=O)N2CCCCC2C)cc1[N+](=O)[O-] (stereo not given) | – | -20.8 |
| Cc1cc(C(C)(C)C)cc(C)c1CCNC(=O)c1ccc[n+]([O-])c1 | 14.1 µM (active) | – |
| Cc1cccc(N2CCN(C(=O)C3CCN(c4ncnc5c4nc4n5CCCCC4)CC3)CC2)c1C | 14.1 µM (active) | – |
| CC(C)OCCCNc1ncnc2c1[nH]c1ccc(F)cc12 | 4.47 µM (active) | – |
| Cc1cccc(C)c1NC(=O)CCCSc1nnc(-c2ccc(F)cc2)n1-c1ccccc1 | 15.8 µM (active) | – |
| O=S(=O)(c1ccc(Cl)c(NC(=S)N/N=C/c2ccc(O)cc2)c1)N1CCOCC1 | 11.2 µM (active) | – |
| O=C(NCCN1CCN(c2ccc([N+](=O)[O-])cc2)CC1)NCc1ccccc1 | 12.6 µM (active) | – |
| COc1ccc(Cn2c(-c3ccc(Br)cc3)c[n+]3ccccc23)cc1 | 1.26 µM (active) | – |
| COc1ccc([N+](=O)[O-])c(S(=O)(=O)c2ccccc2)n1 | – | -55.2 |
| O=C(C=C=Nc1ccccc1)C(=O)N=C=Cc1ccccc1 | 14.1 µM (active) | – |
| CC(C)C[C@H](NC(=O)c1nc[nH]c1C(=O)N(C)Cc1ccccc1)C(=O)OC(C)(C)C | 11.2 µM (active) | – |
| O=C(NC1CCCN(Cc2ccc(Cl)cc2)C1)c1cnc2ccccn2c1=O (stereo not given) | 15.8 µM (active) | – |
| CS(=O)(=O)N1CCN(c2ccc(NC(=O)c3ccc([N+](=O)[O-])o3)cc2)CC1 | 11.2 µM (active) | – |
| Cc1ccc2c(c1)N(CCC(=O)NCc1ccco1)C(=O)CO2 | – | -8.96 |
| Cc1oc(-c2ccccc2Cl)nc1Cn1cccc1C1=NC(c2ccccc2)CO1 (stereo not given) | 12.6 µM (active) | – |
| Cc1ccc(C)c(-c2cc(C(=O)NNC(=S)NCC(C)C)c3ccccc3n2)c1 | 14.1 µM (active) | – |
| O=c1c(Cl)cc(Cl)nn1-c1ccccc1 | 12.6 µM (active) | – |
| Cc1ccc(-n2c(SCC(=O)Nc3ncc(Cl)cc3Cl)nc3ccccc32)cc1 | 11.2 µM (active) | – |
| Cc1ccc(S(=O)(=O)N(Cc2ccccc2)c2ccccc2C(=O)Nc2ccccc2C(=O)NCc2ccco2)cc1 | 2.51 µM (active) | – |
| COc1ccc(C(=O)NC2CCCc3c2cnn3-c2cccc(C)c2C)o1 (stereo not given) | 12.6 µM (active) | – |
| CCCSCCCNC(=O)c1ccccc1NC(=O)C1=CSCCO1 | 12.6 µM (active) | – |
| O=C(/C=C/c1ccccc1O)c1ccco1 | – | -8.48 |
| Cc1nn(Cc2c(Cl)cccc2Cl)c(C)c1NC(=O)c1cc(C(C)C)on1 | 12.6 µM (active) | – |

| Structure (SMILES) | Potency | activity change, negative = inhibition [%] |
| --- | --- | --- |
| COc1ccc(C(=O)N2CCN(S(=O)(=O)c3ccc(C)cc3C)CC2)cc1OC | 12.6 µM (active) | – |
| Cc1ccc(CN2CCCCC2C(=O)Nc2ccc(Oc3cccnc3)cc2)o1 (stereo not given) | 11.2 µM (active) | – |
| Cc1ccc(NC(=O)/C(=C\c2ccc([N+](=O)[O-])cc2)NC(=O)c2ccccc2)cc1 | 10 µM (active) | – |
| COc1ccc(OC)c(-c2nc(C(=O)NC3CCN(Cc4ccccc4)CC3)cc3c2[nH]c2ccccc23)c1 | 4.47 µM (active) | – |
| Cn1nnnc1Sc1ncnc2scc(-c3ccc[nH]3)c12 | 12.6 µM (active) | – |
| CN(Cc1ccccc1)C(=O)c1ccc(NC(=O)Cc2cccc(NC(=O)C3CCCN(C(=O)CCc4ccccc4)C3)c2)cc1 (stereo not given) | 7.08 µM (active) | – |
| O=C(CCN1C(=O)/C(=C/c2ccccc2)SC1=S)NCCc1ccc(O)cc1 | – | -6.1 |
| O=C(NCc1ccc2c(c1)OCO2)c1nc(S(=O)(=O)Cc2ccccc2F)ncc1Cl | – | -11.3 |
| CCN(CC)C(=O)C1CCCN(C(=O)c2cc(COc3ccc4ncccc4c3)on2)C1 (stereo not given) | 11.2 µM (active) | – |
| COc1cnc(-c2ccccn2)nc1Oc1ccc(C(C)(C)C)cc1 | 4.47 µM (active) | – |
| Cc1ccc(C(=O)N/C(=C\c2ccc(-c3ccc(Cl)cc3)o2)C(=O)NCCCN(C)C)cc1 | 3.98 µM (active) | – |
| O=C(COC(=O)c1c2c(nc3ccccc13)CCN(Cc1ccccc1)C2)Nc1c(F)cccc1F | 6.31 µM (active) | – |
| CCC(C)(C)NC(=O)C(c1cccc(OC)c1OC)N(CC(C)C)C(=O)CCC(=O)Nc1cc(C)on1 (stereo not given) | 10 µM (active) | – |
| CC(C)C[C@H](NC(=O)c1[nH]cnc1C(=O)N[C@@H](Cc1ccccc1)C(=O)OC(C)(C)C)C(=O)OC(C)(C)C | 6.31 µM (active) | – |
| C/C=C(\C)CN1CCc2cc(OC)c(OC)cc2C1 | – | -12.9 |
| C/C(N)=C(/C#N)C(=O)COC(=O)c1cc(C)n(-c2ccc(F)cc2)c1C | 10 µM (active) | – |
| CCC(C(=O)Nc1sc(C(N)=O)c(C)c1C(=O)OC)c1ccccc1 (stereo not given) | 12.6 µM (active) | – |
| COc1ccccc1N1CCN(C(=O)c2ccc3[nH]c4c(c3c2)CCCC4)CC1 | 12.6 µM (active) | – |
| Cc1ccc(S(=O)(=O)N2CCC(C(=O)Nc3ccc(S(=O)(=O)N4CCCC4)cc3)CC2)cc1C | 14.1 µM (active) | – |
| CCCCC1(c2ccc(F)cc2)NC(=O)N(CC(=O)N2CCN(C(=O)c3ccco3)CC2)C1=O (stereo not given) | 14.1 µM (active) | – |
| O=C1C2CCCN2C(c2ccccc2)N1c1ccc(Cl)cc1 (stereo not given) | – | -19.3 |
| C=CCNC(=O)c1onc(CSc2ccccc2CC)c1C(=O)O | – | -13.2 |
| CCOC(=O)c1c(NC(=O)c2c(-c3ccccc3)noc2C)sc(C)c1-c1ccccc1 | 6.31 µM (active) | – |
| Cc1ccc(OCCSCc2nnc(NC(=O)Nc3cccc(Cl)c3)s2)cc1 | 2.82 µM (active) | – |

| Structure (SMILES) | Potency | activity change, negative = inhibition [%] |
| --- | --- | --- |
| COc1ccc(NC(=O)CN(c2ccc(F)cc2)S(=O)(=O)c2ccccc2)c(OC)c1 | 15.8 µM (active) | – |
| CCOC(=O)Nc1ccc2c(CNC(C)c3ccccc3OC)cc(=O)oc2c1 (stereo not given) | 14.1 µM (active) | – |
| CS(=O)(=O)c1ccc(-c2nnc(NC(=O)c3ccc(S(=O)(=O)N4CCCC4)cc3)o2)cc1 | 14.1 µM (active) | – |
| Cc1ccc(/C=N/NC(=O)CSc2nc3ccccc3c(=O)n2-c2ccccc2C)s1 | 11.2 µM (active) | – |
| COc1ccc(S(=O)(=O)NCc2ccco2)cc1-c1nnc2c3ccccc3c(C)nn12 | 11.2 µM (active) | – |
| CC(=O)N1CCc2cc(S(=O)(=O)N3CC(C)CC(C)C3)ccc21 (stereo not given) | 11.2 µM (active) | – |
| O=C(c1ccc(S(=O)(=O)Cc2ccccc2Cl)c([N+](=O)[O-])c1)N1CCOCC1 | 10 µM (active) | – |
| Cc1ccc(NC(=O)c2ccc(Nc3c([N+](=O)[O-])cc([N+](=O)[O-])cc3[N+](=O)[O-])cc2)cc1 | 3.16 µM (active) | – |
| O=C(CCl)Nc1ccc(Sc2ccc(NC(=O)CCl)cc2)cc1 | 2.51 µM (active) | – |
| CN1C(=O)Cc2cc(S(=O)(=O)N3CCN(c4cccc(C(F)(F)F)c4)CC3)ccc21 | 11.2 µM (active) | – |
| CSc1nnc2c3ccccc3n(CCc3ccccc3)c2n1 | 15.8 µM (active) | – |
| COc1ccc(NC2=C(NC(C)=O)C(=O)c3ccccc3C2=O)cc1 | 7.08 µM (active) | – |
| CC(CN1CCC(n2nccc2NC(=O)c2ccccc2Cl)CC1)c1ccccc1 (stereo not given) | 15.8 µM (active) | – |
| CC(=O)OC[C@H]1O[C@@H](n2ncc(=O)[nH]c2=O)[C@H](OC(C)=O)[C@@H]1OC(C)=O | – | -3.23 |
| CCCCNC(=O)c1onc(CSc2cccc3ccccc23)c1C(=O)O | – | -3.23 |
| Cc1cc(=O)n2nc(N3CCC(C(=O)NCc4ccc(Cl)cc4)CC3)sc2n1 | 12.6 µM (active) | – |
| Cn1cc([N+](=O)[O-])c(C(=O)Nc2cnn(Cc3ccc(F)cc3)c2)n1 | – | 6.44 |
| COc1cc(-c2ccc(Nc3ccccc3C(=O)O)c(OC)c2)ccc1Nc1ccccc1C(=O)O | 12.6 µM (active) | – |
| COCCn1c(SCC(=O)Nc2ncc(Cl)c(C)c2Cl)nc2ccccc21 | – | -29.3 |
| O=C(NNc1c2ccccc2nc2ccccc12)C(O)c1ccccc1 (stereo not given) | 12.6 µM (active) | – |
| Cc1ccc(N/N=C/c2ccncc2)cc1 | – | -6.56 |
| O=C(Nc1ccccc1)C1=C[C@@H](C2CCCCC2)C[C@@H](OCc2ccc(CO)cc2)O1 | 11.2 µM (active) | – |
| O=C(NC(=C(Cl)Cl)S(=O)(=O)c1ccc(Cl)cc1)c1ccccc1 | – | -9.33 |
